{"source": "PubChem BioAssay (EPA / NIEHS)", "note": "Where “and” joins values, the source holds several entries; their conditions need not be identical. Identical values can stand only once. Some structures have more than one record in an assay (separate samples or runs), and their calls can disagree. Calls of active or inactive are those of the source. How the source made its calls: active means hit-call score of the fitted dose curve at least 0.9, where 1 is the maximum; inactive means score below 0.9."}
{"assay": "CCTE_Shafer_MEA_acute_burst_percentage_std: CCTE's Neural Acute Assay for Standard Deviation of Burst Percentage, Shafer Lab (AID 2284018);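 further: fitted in the negative direction so actives lower burst percentage SD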", "how_it_was_run": "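Value is percent change from baseline in the across-electrode SD of spikes-in-bursts percentage, wells with >/= 10 active electrodes. Acute 40-min exposure to 0.03-40 uM on DIV 13 or 15 rat cortical cultures, recorded at 37 C after 40-min baseline.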"}
{"smiles": "COP(=O)(OC)C(O)C(Cl)(Cl)Cl", "note": "(stereo not given)", "outcome": "inactive"}
{"smiles": "Cc1ccn2nc(S(=O)(=O)Nc3c(F)cccc3F)nc2n1", "outcome": "inactive"}
{"smiles": "CC1=NNC(=O)N(/N=C/c2cccnc2)C1", "outcome": "inactive"}
{"smiles": "C[Si](Cn1cncn1)(c1ccc(F)cc1)c1ccc(F)cc1", "AC50": "4.31 µM (active)"}
{"assay": "CCTE_Shafer_MEA_acute_per_network_burst_spike_number_mean: CCTE's Neural Acute Assay for Average Number of Spikes in a Network Burst, Shafer Lab (AID 2284019);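 on AC50: curve fitted for loss of signal so actives reduce spikes per network burst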", "how_it_was_run": "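Percent change from baseline in mean spikes per network burst, spikes detected at 8x rms noise. Each compound at 0.03-40 uM in at least three wells of rat cortical cultures, recorded 40 min before and 40 min during exposure.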"}
{"smiles": "FC(F)C(F)(F)OCC(Cn1cncn1)c1ccc(Cl)cc1Cl", "note": "(stereo not given)", "outcome": "inactive"}
{"smiles": "C=C(C)[C@H]1Cc2c(ccc3c2O[C@@H]2COc4cc(OC)c(OC)cc4[C@@H]2C3=O)O1", "outcome": "inactive"}
{"smiles": "CC(=NC#N)N(C)Cc1ccc(Cl)nc1", "outcome": "inactive"}
{"smiles": "COc1cc(OC)nc(Sc2cccc(Cl)c2C(=O)O)n1", "outcome": "inactive"}
{"smiles": "CCCOCC(=Nc1ccc(Cl)cc1C(F)(F)F)n1ccnc1", "AC50": "0.943 µM (active)"}
{"smiles": "CCc1cccc(C)c1N(C(=O)CCl)C(C)COC", "note": "(stereo not given)", "outcome": "inactive"}
{"smiles": "CC(C)[C@H](C(=O)O[C@H](C#N)c1cccc(Oc2ccccc2)c1)c1ccc(Cl)cc1", "outcome": "inactive"}
{"smiles": "CCOP(=S)(Oc1cnc(C(C)(C)C)nc1)OC(C)C", "note": "(stereo not given)", "AC50": "20 µM (active)"}
{"smiles": "CN1COCN(Cc2cnc(Cl)s2)C1=N[N+](=O)[O-]", "outcome": "inactive"}
{"smiles": "CCOC(=O)CC(SP(=O)(OC)OC)C(=O)OCC", "note": "(stereo not given)", "outcome": "inactive"}
{"smiles": "Nc1c(Cl)cc([N+](=O)[O-])cc1Cl", "outcome": "inactive"}
{"smiles": "CSC1=N[C@@](C)(c2ccccc2)C(=O)N1Nc1ccccc1", "outcome": "inactive"}
{"smiles": "C#CCC1=C(C)C(OC(=O)C2C(C=C(C)C)C2(C)C)CC1=O", "note": "(stereo not given)", "outcome": "inactive"}
{"smiles": "O=C(O)c1cc(Oc2ccc(C(F)(F)F)cc2Cl)ccc1[N+](=O)[O-]", "outcome": "inactive"}
{"smiles": "C[N+]1(C)CCCCC1", "outcome": "inactive"}
{"smiles": "CN(C)NC(=O)CCC(=O)O", "outcome": "inactive"}
{"smiles": "CCOP(=O)(NC(C)C)Oc1ccc(SC)c(C)c1", "note": "(stereo not given)", "outcome": "inactive"}
{"smiles": "CC[C@H](C)[C@H]1O[C@]2(C=C[C@@H]1C)C[C@@H]1C[C@@H](C/C=C(\\C)[C@@H](O[C@H]3C[C@H](OC)[C@@H](O[C@H]4C[C@H](OC)[C@@H](NC)[C@H](C)O4)[C@H](C)O3)[C@@H](C)/C=C/C=C3\\CO[C@@H]4[C@H](O)C(C)=C[C@@H](C(=O)O1)[C@]34O)O2", "AC50": "22.5 nM (active) and 1.91 µM (active)"}
{"smiles": "N#CSCSC#N", "outcome": "inactive"}
{"smiles": "CCOP(=S)(OCC)SCCSCC", "outcome": "inactive"}
{"smiles": "COP(=O)(NC(C)=O)SC", "note": "(stereo not given)", "outcome": "inactive"}
{"smiles": "CCOP(=S)(OCC)Oc1ccc2c(C)c(Cl)c(=O)oc2c1", "AC50": "1.99 µM (active)"}
{"smiles": "O=[N+]([O-])c1cc(C(F)(F)F)c(Cl)c([N+](=O)[O-])c1Nc1ncc(C(F)(F)F)cc1Cl", "AC50": "0.321 µM (active)"}
{"smiles": "CNC(=O)ON=C(SC)C(=O)N(C)C", "outcome": "inactive"}
{"smiles": "CN(C)[C@@H]1C(=O)C(C(N)=O)=C(O)[C@@]2(O)C(=O)C3=C(O)c4c(O)cccc4[C@@](C)(O)[C@H]3[C@H](O)[C@@H]12", "outcome": "inactive"}
{"smiles": "CC(C)=CC1C(C(=O)OCN2C(=O)C3=C(CCCC3)C2=O)C1(C)C", "note": "(stereo not given)", "outcome": "inactive"}
{"smiles": "CC(COc1ccc(Oc2ccccc2)cc1)Oc1ccccn1", "note": "(stereo not given)", "outcome": "inactive"}
{"smiles": "CON=C(C(=O)OC)c1ccccc1CON=C(C)c1cccc(C(F)(F)F)c1", "outcome": "inactive"}
{"smiles": "CCc1cnc(C2=NC(C)(C(C)C)C(=O)N2)c(C(=O)O)c1", "note": "(stereo not given)", "outcome": "inactive"}
{"smiles": "CC(C)N(C(=O)SCC(Cl)=C(Cl)Cl)C(C)C", "AC50": "5.79 µM (active)", "outcome": "inactive"}
{"smiles": "COP(=O)(OC)C(O)C(Cl)(Cl)Cl", "note": "(stereo not given)", "AC50": "15 µM (active)"}
{"smiles": "Cc1ccn2nc(S(=O)(=O)Nc3c(F)cccc3F)nc2n1", "outcome": "inactive"}
{"smiles": "CC1=NNC(=O)N(/N=C/c2cccnc2)C1", "outcome": "inactive"}
{"smiles": "C[Si](Cn1cncn1)(c1ccc(F)cc1)c1ccc(F)cc1", "outcome": "inactive"}
{"assay": "CCTE_Shafer_MEA_acute_per_network_burst_spike_number_std: CCTE's Neural Acute Assay for Standard Deviation of Number of Spikes in a Network Burst, Shafer Lab (AID 2284020);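 further: fitted for decrease in spike-number SD versus DMSO so actives lower it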", "how_it_was_run": "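Endpoint: percent change from 40 min baseline in standard deviation of spikes per network burst, after 40 min compound exposure (0.03-40 uM, 37 C). Cortical rat neurons on MEA at DIV 13 or 15; spikes detected at 8x rms noise, 300-5000 Hz band-pass.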"}
{"smiles": "FC(F)C(F)(F)OCC(Cn1cncn1)c1ccc(Cl)cc1Cl", "note": "(stereo not given)", "outcome": "inactive"}
{"smiles": "C=C(C)[C@H]1Cc2c(ccc3c2O[C@@H]2COc4cc(OC)c(OC)cc4[C@@H]2C3=O)O1", "outcome": "inactive"}
{"smiles": "CC(=NC#N)N(C)Cc1ccc(Cl)nc1", "outcome": "inactive"}
{"smiles": "COc1cc(OC)nc(Sc2cccc(Cl)c2C(=O)O)n1", "outcome": "inactive"}
{"smiles": "CCCOCC(=Nc1ccc(Cl)cc1C(F)(F)F)n1ccnc1", "AC50": "4.42 µM (active)"}
{"smiles": "CCc1cccc(C)c1N(C(=O)CCl)C(C)COC", "note": "(stereo not given)", "AC50": "10.8 µM (active)"}
{"smiles": "CC(C)[C@H](C(=O)O[C@H](C#N)c1cccc(Oc2ccccc2)c1)c1ccc(Cl)cc1", "outcome": "inactive"}
{"smiles": "CCOP(=S)(Oc1cnc(C(C)(C)C)nc1)OC(C)C", "note": "(stereo not given)", "AC50": "28 µM (active)"}
{"smiles": "CN1COCN(Cc2cnc(Cl)s2)C1=N[N+](=O)[O-]", "outcome": "inactive"}
{"smiles": "CCOC(=O)CC(SP(=O)(OC)OC)C(=O)OCC", "note": "(stereo not given)", "outcome": "inactive"}
{"smiles": "Nc1c(Cl)cc([N+](=O)[O-])cc1Cl", "AC50": "37 µM (active)"}
{"smiles": "CSC1=N[C@@](C)(c2ccccc2)C(=O)N1Nc1ccccc1", "AC50": "30.8 µM (active)", "outcome": "inactive"}
{"smiles": "C#CCC1=C(C)C(OC(=O)C2C(C=C(C)C)C2(C)C)CC1=O", "note": "(stereo not given)", "AC50": "19.9 µM (active)"}
{"smiles": "O=C(O)c1cc(Oc2ccc(C(F)(F)F)cc2Cl)ccc1[N+](=O)[O-]", "outcome": "inactive"}
{"smiles": "C[N+]1(C)CCCCC1", "outcome": "inactive"}
{"smiles": "CN(C)NC(=O)CCC(=O)O", "outcome": "inactive"}
{"smiles": "CCOP(=O)(NC(C)C)Oc1ccc(SC)c(C)c1", "note": "(stereo not given)", "outcome": "inactive"}
{"smiles": "CC[C@H](C)[C@H]1O[C@]2(C=C[C@@H]1C)C[C@@H]1C[C@@H](C/C=C(\\C)[C@@H](O[C@H]3C[C@H](OC)[C@@H](O[C@H]4C[C@H](OC)[C@@H](NC)[C@H](C)O4)[C@H](C)O3)[C@@H](C)/C=C/C=C3\\CO[C@@H]4[C@H](O)C(C)=C[C@@H](C(=O)O1)[C@]34O)O2", "AC50": "23.7 nM (active) and 1.5 µM (active)"}
{"smiles": "N#CSCSC#N", "outcome": "inactive"}
{"smiles": "CCOP(=S)(OCC)SCCSCC", "outcome": "inactive"}
{"smiles": "COP(=O)(NC(C)=O)SC", "note": "(stereo not given)", "AC50": "0.299 µM (active)", "outcome": "inactive"}
{"smiles": "CCOP(=S)(OCC)Oc1ccc2c(C)c(Cl)c(=O)oc2c1", "AC50": "4.38 µM (active)"}
{"smiles": "O=[N+]([O-])c1cc(C(F)(F)F)c(Cl)c([N+](=O)[O-])c1Nc1ncc(C(F)(F)F)cc1Cl", "AC50": "0.465 µM (active)"}
{"smiles": "CNC(=O)ON=C(SC)C(=O)N(C)C", "outcome": "inactive"}
{"smiles": "CN(C)[C@@H]1C(=O)C(C(N)=O)=C(O)[C@@]2(O)C(=O)C3=C(O)c4c(O)cccc4[C@@](C)(O)[C@H]3[C@H](O)[C@@H]12", "outcome": "inactive"}
{"smiles": "CC(C)=CC1C(C(=O)OCN2C(=O)C3=C(CCCC3)C2=O)C1(C)C", "note": "(stereo not given)", "outcome": "inactive"}
{"smiles": "CC(COc1ccc(Oc2ccccc2)cc1)Oc1ccccn1", "note": "(stereo not given)", "AC50": "10.1 µM (active)"}
{"smiles": "CON=C(C(=O)OC)c1ccccc1CON=C(C)c1cccc(C(F)(F)F)c1", "AC50": "0.59 µM (active)"}
{"smiles": "CCc1cnc(C2=NC(C)(C(C)C)C(=O)N2)c(C(=O)O)c1", "note": "(stereo not given)", "outcome": "inactive"}
{"smiles": "CC(C)N(C(=O)SCC(Cl)=C(Cl)Cl)C(C)C", "AC50": "10.2 µM (active) and 9.26 µM (active)"}
{"smiles": "COP(=O)(OC)C(O)C(Cl)(Cl)Cl", "note": "(stereo not given)", "outcome": "inactive"}
{"smiles": "Cc1ccn2nc(S(=O)(=O)Nc3c(F)cccc3F)nc2n1", "outcome": "inactive"}
{"smiles": "CC1=NNC(=O)N(/N=C/c2cccnc2)C1", "outcome": "inactive"}
{"smiles": "C[Si](Cn1cncn1)(c1ccc(F)cc1)c1ccc(F)cc1", "outcome": "inactive"}
